Screening results from PubChem BioAssay.
This is a sample that favours compounds with a hit; in the whole collection about 3.3% have one here.
PfM18AAP inh = blocks P. falciparum M18 aspartyl aminopeptidase; inhibition, % at 7.35 µM; AID 1822; recombinant PfM18AAP, H-Glu-NHMec fluorogenic cleavage; actives 1.2% (n = 290,000);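 active = inhibition above the campaign mean inhibition over all tested compounds plus 3 SD, cut at about 28% in these data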;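 note: 0% = plate median of test compound wells and 100% = 2 mM ZnCl2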
PRMT1 FP inh = PRMT1 (human) inhibition, primary screen; Q99873; recombinant PRMT1, activity-based probe fluorescence polarization; inhibition, % at 2.79 µM; actives 1.3% (n = 370,000); AID 652257;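 active = inhibition above about 21% made by adding two undisclosed values, limit read from the data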
Target sequence (Q99873 whole entry, looked up): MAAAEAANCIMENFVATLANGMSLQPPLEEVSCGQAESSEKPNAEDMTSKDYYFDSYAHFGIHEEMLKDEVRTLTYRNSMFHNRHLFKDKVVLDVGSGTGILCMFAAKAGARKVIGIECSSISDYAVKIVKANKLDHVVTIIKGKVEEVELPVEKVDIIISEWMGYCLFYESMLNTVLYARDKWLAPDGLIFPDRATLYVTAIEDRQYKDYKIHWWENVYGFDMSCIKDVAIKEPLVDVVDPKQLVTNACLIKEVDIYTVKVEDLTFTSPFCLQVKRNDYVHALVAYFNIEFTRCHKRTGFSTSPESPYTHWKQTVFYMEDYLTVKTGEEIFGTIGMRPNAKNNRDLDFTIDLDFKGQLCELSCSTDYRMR
MBD2 DNA inh = MBD2-methylated oligo binding inhibition; actives 0.31% (n = 370,000); Q9UBB5; inhibition, % at 4.4 µM; TR-FRET, MBD2 binding to methylated oligonucleotide; in the data active = inhibition above about 13%
UHRF1 binding = UHRF1 methyl-DNA binding inhibition; inhibition, % at 4.4 µM; actives 0.75% (n = 370,000); Q96T88; UHRF1 binding to methylated oligo, TR-FRET; in the data active = inhibition above about 21%;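 note: UHRF1 SRA domain binding a hemimethylated CpG hairpin DNA probe; 0% = median of test compound wells and 100% = reference inhibitor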
PfG6PD inh = PfG6PD (Plasmodium falciparum) enzyme inhibition | PfGluPho enzyme, NADPH resazurin-diaphorase fluorescence | inhibition, % at 20 µM | actives 0.78% (n = 350,000);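 active = inhibition reaching at least a set limit at 20 µM in the primary screen, cut at about 59% in these data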;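 note: 0% = DMSO wells with substrate and 100% = DMSO wells lacking glucose-6-phosphate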
Starred values were filed as active, the others as inactive.

What do the screens show for `OCCN(CCO)CC(O)COc1ccc2c(c1)OCO2` (stereo not drawn)?
PfM18AAP inh: 8; PRMT1 FP inh: 1; MBD2 DNA inh: 0; UHRF1 binding: 67*; PfG6PD inh: -9

What do the screens show for `Cc1ccc(S(=O)(=O)N/N=C/c2ccccc2O)cc1[N+](=O)[O-]`?
PfM18AAP inh: 5; PRMT1 FP inh: 8; MBD2 DNA inh: 2; UHRF1 binding: 1; PfG6PD inh: -1

What do the screens show for `NC(=S)N=Nc1ccc(NN=C(N)N)cc1`?
PfM18AAP inh: 67*; PRMT1 FP inh: 12; MBD2 DNA inh: -4; UHRF1 binding: -3; PfG6PD inh: 99*

What do the screens show for `Cc1cccc(-c2cccc3c4c([nH]c23)[C@@H]2C[C@H](N(C)C(=S)NCCc3ccccc3)[C@H]([C@H](C)O)CN2CC4)c1`?
PRMT1 FP inh: 3; MBD2 DNA inh: -2; UHRF1 binding: -2

How did CCC(=O)Nc1ccc2c(c1)C(=O)N(C)[C@@H]1CC[C@@H](CC(=O)NCCN3CCCCC3)O[C@H]1CO2 do in these assays?
PRMT1 FP inh: 3; MBD2 DNA inh: 1; UHRF1 binding: 4

How did CC(C)C[C@@H]1COc2cccc(NC3CC3)c2S(=O)(=O)N1 do in these assays?
PRMT1 FP inh: -4; MBD2 DNA inh: 3; UHRF1 binding: 15

Results for CC(=O)c1ccc(OCc2cn(CC(=O)c3ccc(O)cc3)nn2)cc1 ?
PRMT1 FP inh: 1; MBD2 DNA inh: 4; UHRF1 binding: 21*; PfG6PD inh: 4

What do the screens show for `CCNC(=O)NC(=O)C(C)OC(=O)C(C)(C)Oc1ccc(Cl)cc1` (stereo not drawn)?
PfM18AAP inh: 4; PRMT1 FP inh: -1; MBD2 DNA inh: 7; UHRF1 binding: 26*; PfG6PD inh: 5

How did COC(=O)[C@]12C[C@H](CC(=O)NCc3ccc(OC)c(OC)c3)C(=O)N(Cc3ccco3)C1=C[C@H](C(C)(C)C)O[C@@H]2C do in these assays?
PRMT1 FP inh: 2; MBD2 DNA inh: 3; UHRF1 binding: -2

Results for CCCCCCN=C1CC(C)(C)CC(=O)/C1=C(/O)CCC ?
PfM18AAP inh: 3; PRMT1 FP inh: -2; MBD2 DNA inh: 2; UHRF1 binding: 23*; PfG6PD inh: -8

How did O=C(/C=C/c1cccc([N+](=O)[O-])c1)NCCc1ccc(F)cc1 do in these assays?
PfM18AAP inh: 0; PRMT1 FP inh: 1; MBD2 DNA inh: -1; UHRF1 binding: 38*; PfG6PD inh: 0

Results for CCOC(=O)N1CCN(c2ccc(Cl)cc2)CC1 ?
PfM18AAP inh: 5; PRMT1 FP inh: 3; MBD2 DNA inh: 2; UHRF1 binding: 2; PfG6PD inh: -12

Results for Cc1cc(=O)c2c(ccc3c(=O)cc(C)[nH]c32)[nH]1 ?
PRMT1 FP inh: -2; MBD2 DNA inh: 1; UHRF1 binding: 1

How did CCOc1ccc(NC(=O)CSC2=NCCN2)cc1 do in these assays?
PfM18AAP inh: 20; PRMT1 FP inh: 8; MBD2 DNA inh: -4; UHRF1 binding: -2; PfG6PD inh: -7

What do the screens show for `COC(=O)c1sccc1NC(=O)c1csc(C)c1`?
PfM18AAP inh: -1; PRMT1 FP inh: 1; MBD2 DNA inh: 5; UHRF1 binding: 22*; PfG6PD inh: -4

What do the screens show for `COc1ccc(-c2ccn(-c3cccc(F)n3)n2)cc1`?
PfM18AAP inh: 32*; PRMT1 FP inh: 0; MBD2 DNA inh: -6; UHRF1 binding: -2; PfG6PD inh: 27

Results for Cc1cc(C)cc(C(=O)N/N=C/c2ccoc2)c1 ?
PfM18AAP inh: 0; PRMT1 FP inh: 0; MBD2 DNA inh: -4; UHRF1 binding: 4; PfG6PD inh: 1

How did CCCNC(=O)c1nnsc1S(=O)(=O)c1ccc(Cl)cc1 do in these assays?
PfM18AAP inh: -357; PRMT1 FP inh: 78*; MBD2 DNA inh: 8; UHRF1 binding: 2; PfG6PD inh: 6

What do the screens show for `CCOC(=O)C(=O)Nc1cc(C)on1`?
PfM18AAP inh: 2; PRMT1 FP inh: -3; MBD2 DNA inh: 7; UHRF1 binding: 22*; PfG6PD inh: -4

How did CCOC(=O)c1cc(C(=O)OCC)c(=O)[nH]c1C do in these assays?
PfM18AAP inh: -4; PRMT1 FP inh: -3; MBD2 DNA inh: 3; UHRF1 binding: -2; PfG6PD inh: 0

What do the screens show for `CCOC(=O)c1sc2nc(OCc3cccnc3)cc(C)c2c1N`?
PRMT1 FP inh: 2; MBD2 DNA inh: 25*; UHRF1 binding: 55*

Results for C=C(C)COc1ccc(-c2ncnc(C(F)(F)F)c2-c2ccccc2)c(O)c1 ?
PfM18AAP inh: -2; PRMT1 FP inh: 7; MBD2 DNA inh: 0; UHRF1 binding: 0; PfG6PD inh: 26

What do the screens show for `O=C(CN1C(=O)S/C(=C\c2cccc(Cl)c2)C1=O)NC1C=CS(=O)(=O)C1` (stereo not drawn)?
PfM18AAP inh: 4; PRMT1 FP inh: 4; MBD2 DNA inh: 0; UHRF1 binding: 0; PfG6PD inh: 3

How did C=CCn1c(COc2ccccc2)nnc1SCC(=O)c1ccc(-c2ccccc2)cc1 do in these assays?
PRMT1 FP inh: 4; MBD2 DNA inh: 0; UHRF1 binding: -1

How did CCCCC(=O)/C=C/n1c(=S)oc2ccccc21 do in these assays?
PfM18AAP inh: 3; PRMT1 FP inh: 12; MBD2 DNA inh: 8; UHRF1 binding: 23*; PfG6PD inh: 7

How did CC(/C=N/n1c(-c2cc(C)[nH]n2)n[nH]c1=S)=C\c1ccccc1 do in these assays?
PfM18AAP inh: 4; PRMT1 FP inh: 1; MBD2 DNA inh: -2; UHRF1 binding: 0; PfG6PD inh: 30

Results for CCOC(=O)C1CCN(C2CC(=O)N(c3cccc(Cl)c3)C2=O)CC1 (stereo not drawn) ?
PfM18AAP inh: -15; PRMT1 FP inh: 22*; MBD2 DNA inh: -5; UHRF1 binding: 2; PfG6PD inh: -9

Results for CC(C(=O)N(C)C1CCS(=O)(=O)C1)N1C(=O)/C(=C/c2ccco2)SC1=S (stereo not drawn) ?
PfM18AAP inh: 31*; PRMT1 FP inh: 24*; MBD2 DNA inh: -2; UHRF1 binding: 13; PfG6PD inh: 19

What do the screens show for `CC(CO)NS(=O)(=O)c1cccc(Cl)c1F` (stereo not drawn)?
PRMT1 FP inh: 4; MBD2 DNA inh: 1; UHRF1 binding: -1; PfG6PD inh: 16

Results for Cc1onc(C(=O)N2CCN(C(c3ccc(F)cc3)c3ccc(F)cc3)CC2)c1[N+](=O)[O-] ?
PRMT1 FP inh: 0; MBD2 DNA inh: -1; UHRF1 binding: 1

How did Cc1nnc(NC(=O)CSc2nc3[nH]ncc3c(=O)[nH]2)s1 do in these assays?
PfM18AAP inh: 18; PRMT1 FP inh: -1; MBD2 DNA inh: 2; UHRF1 binding: 3; PfG6PD inh: -3

What do the screens show for `Nc1cc(=O)[nH]c(SCC(=O)Nc2cc(S(=O)(=O)N3CCCCCC3)ccc2Cl)n1`?
PRMT1 FP inh: 23*; MBD2 DNA inh: 1; UHRF1 binding: 3; PfG6PD inh: -48

Results for CCCn1c2ccccc2c2nnc(SCC(=O)OC)nc21 ?
PfM18AAP inh: -4; PRMT1 FP inh: 6; MBD2 DNA inh: 8; UHRF1 binding: 4; PfG6PD inh: 9

What do the screens show for `CC1(C)Cc2c(sc3ncnc(NN)c23)CO1`?
PfM18AAP inh: 30*; PRMT1 FP inh: 0; MBD2 DNA inh: -1; UHRF1 binding: -2; PfG6PD inh: 0
